The panel holds about 83,000 compounds, 20% with a hit somewhere; the sample as a whole holds those more often.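 Note: values are percent growth. 100 is the growth of untreated cells, values between 100 and 0 indicate rising inhibition; between -100 and 0 indicates cell death.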 Values without a mark were called inactive. Calls of active or inactive are those of the source. The calls were made as follows: active = growth percent below 10; inactive = the rest.

One test has as its system EKVX NSCLC. As to the kind of experiment: NCI-60 one-dose screen, 48 h (100 = growth as untreated, 0 = no growth, -100 = all killed). As to conditions: 10 µM unless noted.
On to `CC[n+]1ccc2c(c1)C(=O)c1nccc3c1c-2nc1ccccc13`, for which the growth was 11.2%.

For `COc1ccc(-c2csc(NC(=O)CN3CCN(c4cc5c(cc4F)c(=O)c(C(=O)O)cn5C4CC4)CC3)n2)cc1`, the growth was 26.2%.

As to `O=C1c2cc3c(cc2-c2c1c1cc(F)c(F)cc1c(=O)n2C[C@H](O)CO)OCO3`, the growth was 14.7%.

Consider `Cn1c2ccccc2c2c3c(c4c5ccccc5n(CCCCCC#N)c4c21)C(=O)N(O)C3=O`, for which the growth is 88.2%.

In the case of `CCOC(=O)c1c2c(n3ccc(NC(=O)CCN4CCOCC4)cc13)C(=O)c1ncccc1C2=O`, the growth was 60.4%.

For the molecule `Oc1ccccc1N=Cc1c(O)ccc2ccccc12`, the growth was 63.2%.

On to `O=c1ccc2cc3ccccc3cc2[nH]1`, for which the growth was 28.1%.

On to `O=C(Nc1ccc(Oc2ccc(F)cc2)c(Cl)c1)c1cccnc1`, for which the growth is 81.9%.

`CCCCCCCCCc1cc(CN2CCCCC2)c(O)c(CN2CCCCC2)c1`: the growth was 37.5%.

For `CC/C(Cc1ccccc1)=C(\c1ccc(OCCN2CCCC2)cc1)c1ccc(OC(C)=O)cc1`, the growth is 80.3%.

Regarding `C=C1CC[C@@H]2[C@](C)(COC(C)=O)[C@H](OC(C)=O)CC[C@@]2(C)[C@@H]1CC(Nc1ccc(S(=O)(=O)Nc2nc(C)cc(C)n2)cc1)C1=CCOC1=O` (stereo partly specified), the growth was 74.5%.

On to `COc1ccc2c(c1)C(=O)/C(=C/c1cccc(OCC(=O)Nc3nc4c(s3)CCCC4)c1)O2`, for which the growth was -72.6% (active).

Take `O=C([C@@H](COCc1ccccc1)N1C(=O)[C@@H](N2C(=O)OC[C@@H]2c2ccccc2)[C@H]1/C=C/c1ccccc1)N1CCC(CCN2CCCCC2)CC1`: the growth is 93.1%.

On to `O=c1[nH]c(-c2ccccn2)nc2sc3c(c12)CCCCC3`, for which the growth was 32.8%.

As to `NC1=CC(=O)C(=O)c2ccccc21`, the growth was 76.2%.

As to `CN1CCOCCOCCOc2ccccc2NC(=O)c2nc(cnc2N)-c2ccc(cc2)S1(=O)=O`, the growth was 80.4%.

For `COc1ccc(S(=O)(=O)NCCCNc2nccc(-c3c(-c4cccc(N)c4)nc4sccn34)n2)cc1`, the growth was 96.3%.

For `COc1ccccc1N1CCN(CCn2c(=O)c3c(c4ccccc4n3C)n(C)c2=O)CC1`, the growth is 106%.

Consider `COc1cnc2c(c1)C(=O)c1c-2n(CCCBr)c(=O)c2cc([N+](=O)[O-])ccc12`, for which the growth was 34.2%.

For the molecule `O=C(C[C@@H](C(=O)NCc1cccc(C(F)(F)F)c1)N1C(=O)[C@@H](N2C(=O)OC[C@@H]2c2ccccc2)[C@H]1/C=C/c1ccccc1)NC1CCN(Cc2ccccc2)CC1`, the growth is 82.3%.

Regarding `CCCCCCNC(=O)Oc1ccc(/C(=C(\C)c2ccccc2)c2ccc(OCCN(CC)CC)cc2)cc1`, the growth is 90.5%.

`CC#CC#Cc1cccc(=O)o1`: the growth was 20.7%.

On to `CCCCCCCCCCCCNC(=O)[C@H]1CSC(c2ccc(OC)c(F)c2)N1` (stereo partly specified), for which the growth was -87.4% (active).

As for `O=C(CN1CCN(c2cc3c(cc2F)c(=O)c(C(=O)N/N=C/c2ccccc2)cn3C2CC2)CC1)N/N=C\c1ccccc1`, the growth was 66.6%.

For the molecule `CNc1nc(C)c(-c2nc(Nc3cccc(S(N)(=O)=O)c3)ncc2F)s1`, the growth was 4.38% (active).

With `CC1=CC(=O)CC(C)(C)[C@@]1(O)/C=C/[C@@H](C)O`, the growth was 91.6%.

As for `CC(=O)Nc1ccc2c(c1)c(NC(C)=O)nn2C(=O)Nc1ccc(Cc2ccccc2)cc1`, the growth was 71.3%.

`Cn1c2ccccc2c2c3c(c4c5ccccc5[nH]c4c21)C(=O)N(N)C3=O`: the growth is 77.3%.

Regarding `COc1cc(OC)c(/C=C/C(=O)c2c(OC)cc(OC)cc2OC)c(OC)c1`, the growth was 38.2%.

With `CCCCCCCCCCCCCCCCCCNC(=O)[C@H]1CSC(c2ccc(OC)c(F)c2)N1` (stereo partly specified), the growth is 17.5%.

Regarding `O=C1c2cc3c(cc2-c2c1c1cc(Cl)c(Cl)cc1c(=O)n2C[C@H](O)CO)OCO3`, the growth is 14.2%.

Regarding `COc1cc2nc3cc([N+](=O)[O-])ccc3c(NCCCNCC(C)(C)O)c2cc1OC`, the growth is -19.6% (active).

For the molecule `CC(C)C1=C[C@@]23CC[C@@H]4[C@](C)(CCC[C@@]4(C)C(=O)OCC#CCN4CCCC4)[C@H]2C[C@@H]1[C@H]1C(=O)OC(=O)[C@H]13`, the growth is 86.4%.

For `CN(C)c1ccc(/C=C(\C#N)c2nc3ccccc3s2)cc1`, the growth was 89.5%.

Regarding `COc1ccc(Cl)cc1Nc1nc(C(F)(F)F)ccc1C(=O)N/N=C/c1cccnc1`, the growth is 48.5%.

Turning to `CC(=O)C1=C(O)C=C2Oc3c(C(=O)/C=C/c4ccccc4)c(O)c(C)c(O)c3[C@]2(C)C1=O`, the growth is 36.7%.

`Cn1c(=O)c2c(ncn2CC[N+](C)(C)C)n(C)c1=O`: the growth was 94.6%.

In the case of `OC(c1cc(-c2ccccc2)nc2ccc(Cl)cc12)C1CCCCN1` (stereo unspecified), the growth was 63%.

The test system of the next test is SN12C renal. The description is as above. The conditions noted are these: 10 µM unless noted.
As for `CC[n+]1ccc2c(c1)C(=O)c1nccc3c1c-2nc1ccccc13`, the growth was -75% (active).

As to `COc1ccc(-c2csc(NC(=O)CN3CCN(c4cc5c(cc4F)c(=O)c(C(=O)O)cn5C4CC4)CC3)n2)cc1`, the growth was 4.18% (active).

On to `O=C1c2cc3c(cc2-c2c1c1cc(F)c(F)cc1c(=O)n2C[C@H](O)CO)OCO3`, for which the growth is -12.6% (active).

As for `Cn1c2ccccc2c2c3c(c4c5ccccc5n(CCCCCC#N)c4c21)C(=O)N(O)C3=O`, the growth was 10.8%.

Regarding `CCOC(=O)c1c2c(n3ccc(NC(=O)CCN4CCOCC4)cc13)C(=O)c1ncccc1C2=O`, the growth was 24.2%.

For the molecule `Oc1ccccc1N=Cc1c(O)ccc2ccccc12`, the growth was 65.3%.

Take `O=c1ccc2cc3ccccc3cc2[nH]1`: the growth was 94.4%.

Consider `O=C(Nc1ccc(Oc2ccc(F)cc2)c(Cl)c1)c1cccnc1`, for which the growth was 95.8%.

Turning to `CCCCCCCCCc1cc(CN2CCCCC2)c(O)c(CN2CCCCC2)c1`, the growth is 71.9%.

In the case of `CC/C(Cc1ccccc1)=C(\c1ccc(OCCN2CCCC2)cc1)c1ccc(OC(C)=O)cc1`, the growth is 83.4%.

Regarding `C=C1CC[C@@H]2[C@](C)(COC(C)=O)[C@H](OC(C)=O)CC[C@@]2(C)[C@@H]1CC(Nc1ccc(S(=O)(=O)Nc2nc(C)cc(C)n2)cc1)C1=CCOC1=O` (stereo partly specified), the growth was 38.2%.

Take `COc1ccc2c(c1)C(=O)/C(=C/c1cccc(OCC(=O)Nc3nc4c(s3)CCCC4)c1)O2`: the growth was 28.7%.

For the molecule `O=C([C@@H](COCc1ccccc1)N1C(=O)[C@@H](N2C(=O)OC[C@@H]2c2ccccc2)[C@H]1/C=C/c1ccccc1)N1CCC(CCN2CCCCC2)CC1`, the growth is 83.4%.

Take `O=c1[nH]c(-c2ccccn2)nc2sc3c(c12)CCCCC3`: the growth is 51.2%.

As for `NC1=CC(=O)C(=O)c2ccccc21`, the growth is 84.2%.

On to `CN1CCOCCOCCOc2ccccc2NC(=O)c2nc(cnc2N)-c2ccc(cc2)S1(=O)=O`, for which the growth is 64.7%.

Regarding `COc1ccc(S(=O)(=O)NCCCNc2nccc(-c3c(-c4cccc(N)c4)nc4sccn34)n2)cc1`, the growth is 76.7%.

With `COc1ccccc1N1CCN(CCn2c(=O)c3c(c4ccccc4n3C)n(C)c2=O)CC1`, the growth is 81.8%.

For the molecule `COc1cnc2c(c1)C(=O)c1c-2n(CCCBr)c(=O)c2cc([N+](=O)[O-])ccc12`, the growth was -15.3% (active).

Regarding `O=C(C[C@@H](C(=O)NCc1cccc(C(F)(F)F)c1)N1C(=O)[C@@H](N2C(=O)OC[C@@H]2c2ccccc2)[C@H]1/C=C/c1ccccc1)NC1CCN(Cc2ccccc2)CC1`, the growth is 82.2%.

`CCCCCCNC(=O)Oc1ccc(/C(=C(\C)c2ccccc2)c2ccc(OCCN(CC)CC)cc2)cc1`: the growth was 73%.

Take `CC#CC#Cc1cccc(=O)o1`: the growth was 81.6%.

As to `CCCCCCCCCCCCNC(=O)[C@H]1CSC(c2ccc(OC)c(F)c2)N1` (stereo partly specified), the growth was -93% (active).

`O=C(CN1CCN(c2cc3c(cc2F)c(=O)c(C(=O)N/N=C/c2ccccc2)cn3C2CC2)CC1)N/N=C\c1ccccc1`: the growth is 65.7%.

As to `CNc1nc(C)c(-c2nc(Nc3cccc(S(N)(=O)=O)c3)ncc2F)s1`, the growth was -17.2% (active).

`CC1=CC(=O)CC(C)(C)[C@@]1(O)/C=C/[C@@H](C)O`: the growth was 105%.

`CC(=O)Nc1ccc2c(c1)c(NC(C)=O)nn2C(=O)Nc1ccc(Cc2ccccc2)cc1`: the growth is 82.9%.

For the molecule `Cn1c2ccccc2c2c3c(c4c5ccccc5[nH]c4c21)C(=O)N(N)C3=O`, the growth was 52.2%.

Turning to `COc1cc(OC)c(/C=C/C(=O)c2c(OC)cc(OC)cc2OC)c(OC)c1`, the growth is 22.6%.

With `CCCCCCCCCCCCCCCCCCNC(=O)[C@H]1CSC(c2ccc(OC)c(F)c2)N1` (stereo partly specified), the growth is -80.7% (active).

For `O=C1c2cc3c(cc2-c2c1c1cc(Cl)c(Cl)cc1c(=O)n2C[C@H](O)CO)OCO3`, the growth was -22.2% (active).

With `COc1cc2nc3cc([N+](=O)[O-])ccc3c(NCCCNCC(C)(C)O)c2cc1OC`, the growth is -34.8% (active).

Take `CC(C)C1=C[C@@]23CC[C@@H]4[C@](C)(CCC[C@@]4(C)C(=O)OCC#CCN4CCCC4)[C@H]2C[C@@H]1[C@H]1C(=O)OC(=O)[C@H]13`: the growth was 93.2%.

For `CN(C)c1ccc(/C=C(\C#N)c2nc3ccccc3s2)cc1`, the growth is 104%.

On to `COc1ccc(Cl)cc1Nc1nc(C(F)(F)F)ccc1C(=O)N/N=C/c1cccnc1`, for which the growth was 62.7%.

Regarding `CC(=O)C1=C(O)C=C2Oc3c(C(=O)/C=C/c4ccccc4)c(O)c(C)c(O)c3[C@]2(C)C1=O`, the growth is 23.4%.

Regarding `Cn1c(=O)c2c(ncn2CC[N+](C)(C)C)n(C)c1=O`, the growth was 103%.

On to `OC(c1cc(-c2ccccc2)nc2ccc(Cl)cc12)C1CCCCN1` (stereo unspecified), for which the growth is 66.3%.

(Values after PubChem BioAssay (NCI).)
